L major viab: reduces viability of Leishmania major promastigotes | resazurin fluorescence viability | inhibition, % at 10 µM | hit rate 9% among 200,000 | AID 1063; in the data active = inhibition above about 50%;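 also: promastigotes grown with compound for 44 hours at 28 °C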
ROMK primary: modulators of human ROMK potassium channel; P48048; Tet-inducible ROMK, thallium flux fluorescence; actives lie on both sides; B-score at 10 µM; hit rate 2% among 130,000; AID 1918;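 active = signal ratio slope over the read window, or its plate-corrected B-score, at least 3 SD from the plate mean, either direction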;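 also: B-score of the F/F0 ratio slope over 7 to 12 s after thallium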
Target sequence (P48048 whole entry, looked up): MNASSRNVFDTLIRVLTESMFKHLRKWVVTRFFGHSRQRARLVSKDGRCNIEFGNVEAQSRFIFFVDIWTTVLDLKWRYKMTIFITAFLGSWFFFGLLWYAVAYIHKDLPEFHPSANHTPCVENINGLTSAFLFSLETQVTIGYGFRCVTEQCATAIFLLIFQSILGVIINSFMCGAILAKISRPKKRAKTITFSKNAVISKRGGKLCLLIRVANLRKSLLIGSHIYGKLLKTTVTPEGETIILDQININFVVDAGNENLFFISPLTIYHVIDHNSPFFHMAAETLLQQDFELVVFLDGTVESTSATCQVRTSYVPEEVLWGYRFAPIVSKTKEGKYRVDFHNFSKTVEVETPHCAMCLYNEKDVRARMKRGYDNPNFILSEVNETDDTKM
Ins promoter up: MIN6 insulin promoter up-regulation; MIN6 insulin promoter-GFP reporter, high-content imaging; hits give high values; z-score at 5 µM; hit rate 0.3% among 190,000; AID 1625;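 active = z-score above 3 at 5 µM with at least 500 cells counted in the well; inconclusive = wells under 500 cells, flagged as cytotoxic or low count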
WT yeast gro inh: growth inhibition of WT yeast, mitochondrial fusion screen; hit rate 2.1% among 190,000; mitochondrial fusion phenotypic screen, WT strain; inhibition, % at 10 µM; in the data active = inhibition above about 58%; tested in S. cerevisiae
Insulin prom inh: TRM-6 insulin promoter activity inhibition; TRM-6 cells (human fetal islet line), insulin promoter-eGFP reporter, imaging; reporter expression induced with tamoxifen; inhibition, % at 2 µM; hit rate 0.9% among 130,000;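 active = inhibition above the mean plus 3 SD, with well images judged a real hit on visual review, cut at about 60% in these data, passing the limit was not always enough; inconclusive = inhibition over the cutoff but images rejected on review; inactive = inhibition not above the cutoff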
Cl transport mod: modulates chloride dependent transport by human KCC2; Q9H2X9; KCC2 cells, thallium flux FluoZin-2 fluorescence; B-score of Tl+ flux slope (higher = more flux/activation; lower = inhibition) at 10 µM; hit rate 2.2% among 190,000; AID 1456;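 active = thallium flux slope and its plate-corrected score both differing from the plate sample mean at a set confidence after two filtering rounds, in either direction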;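 also: slope of fluorescence scaled to starting intensity during 10 to 20 s after thallium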
KCC2 sec1: KCC2 (human) modulation, secondary assay | shares compounds with Cl transport mod | HEK293-KCC2, thallium flux, FluoZin2 fluorescence; hits give high values | normalised thallium flux (F/F0 slope) at 10 µM | hit rate 15% among 3,700 | AID 1713;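 active = thallium flux slope above the same plate's solvent-only control mean plus 3 SD; inconclusive = the two replicate wells disagree; inactive = no significant difference from solvent-only control wells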
KCC2 bumet counter: thallium flux persisting under bumetanide in KCC2 cells, counter-screen secondary assay; shares compounds with Cl transport mod; HEK293-KCC2 + bumetanide/ouabain, thallium flux FluoZin2; hits give high values; normalized thallium flux at 10 µM; hit rate 49% among 3,700; AID 1714;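 active = thallium entry rate above the same plate's blocked-transporter control wells by more than 3 SD; inconclusive = the two repeat wells disagree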;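 also: raw slope of fluorescence over initial fluorescence between 10 and 20 s after thallium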
KCC2 secondary2: confirmation of human KCC2 transport modulators; shares compounds with Cl transport mod; HEK293-KCC2, thallium flux FluoZin2 fluorescence; actives lie on both sides; F/F0 rise rate, 10–20 s post-thallium; normalized thallium flux at 10 µM; hit rate 23% among 3,700; AID 1715;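 active = thallium flux slope more than 3 SD above or below the plate's solvent-only control mean, mostly below; inconclusive = the two repeat wells disagreed; inactive = no significant shift from solvent-only controls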;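 also: raw slope with 0.1% DMSO as baseline and bumetanide as block control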
HEK293 Tl flux: acts in parental HEK cells, KCC2 counter-screen; shares compounds with Cl transport mod; HEK293 parental cells, thallium flux FluoZin2, ouabain; baseline-ratio fluorescence slope, 10–20 s after thallium; thallium flux rate (normalised fluorescence) at 10 µM; hit rate 46% among 3,700; AID 1716;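 active = thallium flux rate significantly above the same plate's solvent-only control wells, beyond their mean plus 3 SD; inconclusive = the two replicate wells gave conflicting results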
KCC2 ouabain: KCC2 (human) modulation, ouabain retest | hit rate 48% among 3,700 | raw Tl+ flux slope (below DMSO = inhibition, above = activation) at 10 µM | HEK293-KCC2, thallium flux FluoZin2 fluorescence; bidirectional: low = inhibitor, high = activator | shares compounds with Cl transport mod;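 active = thallium flux slope beyond 3 SD from same-plate DMSO control mean in most replicates, usually higher, sometimes lower; inconclusive = repeat tests gave conflicting results; inactive = no significant difference from controls in most replicates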;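 also: slope of initial-normalized fluorescence between seconds 10 and 20 after thallium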
HEK counter2: counter-screen for KCC2 modulators: effect in parental HEK293 cells | shares compounds with Cl transport mod | thallium flux FluoZin-2 fluorescence slope | thallium flux slope at 10 µM | hit rate 33% among 3,700 | AID 1718;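 active = thallium flux slope above the same plate's solvent-control mean plus 3 SD in both duplicate wells; inconclusive = duplicate wells that disagreed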;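 also: run without ouabain in cells lacking the KCC2 cotransporter; slope of fluorescence scaled to its starting value between 10 and 20 s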
Numbers without * were called inactive; ? = inconclusive; nt = no result given. This is a sample that favours compounds with a hit; in the whole collection about 12% have one here.

SMILES	L major viab	ROMK primary	Ins promoter up	WT yeast gro inh	Insulin prom inh	Cl transport mod	KCC2 sec1	KCC2 bumet counter	KCC2 secondary2	HEK293 Tl flux	KCC2 ouabain	HEK counter2
COc1ccc2[nH]c(=O)c(CN(Cc3ccccc3OC)Cc3nnnn3CC3CCCO3)cc2c1 (stereo not given)	25	nt	-1.1	-7	nt	8.6*	0.0098	0.0051	0.031	0.0073	0.029	0.01
CCn1nnnc1NCc1ccc(OCc2ccc(F)cc2Cl)c(OC)c1	13	0.4	0.5	-10	nt	-0.088	nt	nt	nt	nt	nt	nt
CCOC(=O)c1sc(N2N=C(C)C(N=Nc3cccc(C)c3)C2=O)nc1C (stereo not given)	nt	2.1	-1.1	nt	nt	22*	0.0067	0.026*	0.038*	0.016*	0.035*	0.019*
O=C(c1cccnc1)N1CCC(Oc2ccc(C(=O)N3CCCCO3)cc2)CC1	9	0.38	nt	-16	5	nt	nt	nt	nt	nt	nt	nt
CCn1cc([N+](=O)[O-])c(C(=O)Nc2ccn(Cc3ccccc3F)n2)n1	0	0.11	-0.58	30	-10	0.013	nt	nt	nt	nt	nt	nt
CCOc1ccc(N2C(=O)C3Sc4[nH]c(=O)sc4C(/C=C/c4ccccc4)C3C2=O)cc1 (stereo not given)	-3	-0.43	0.21	-11	nt	-5.6*	0.0067	?	0.019*	0.0083	0.015*	0.011
CCOC(=O)c1cc(NC(=O)CSCCO)ccc1Cl	-2	0.046	0.51	4	-6	-1.9	nt	nt	nt	nt	nt	nt
N#C/C(=C\c1ccc(O)c([N+](=O)[O-])c1)c1nc2ccccc2s1	-10	-0.67	-0.61	56	-9	-6.2*	0.0079	0.006	0.032	0.007	0.013*	0.01
O=C(CCCn1ncn2c(cc3occc32)c1=O)N1CCc2ccccc2C1	-8	0.045	nt	-7	-12	-2.8*	0.0053	0.0049	0.024*	0.0074	?	0.011
CCOc1ccc(S(=O)(=O)NCc2ccco2)cc1	-2	-0.94	0.25	38	42	-0.57	nt	nt	nt	nt	nt	nt
CCCOc1ccc(N2C(=O)CC(N(Cc3ccc(S(N)(=O)=O)cc3)C(=O)CC)C2=O)cc1 (stereo not given)	-5	0.049	0.19	-5	48	0.74	nt	nt	nt	nt	nt	nt
O=C(NC1CCN(Cc2ccccc2)C1)c1cc(COc2ccc(F)cc2F)on1 (stereo not given)	10	-0.81	-0.42	9	nt	nt	0.0064	0.0048	?	0.0074	0.019	0.0099
CCOC(=O)N1CCC(N2CCCC(C(=O)c3cccc(OC(C)C)c3)C2)CC1 (stereo not given)	nt	nt	0.59	nt	nt	0.037	nt	nt	nt	nt	nt	nt
O=C(CSc1nc2ccccc2n1CCc1ccccc1)NC1CCS(=O)(=O)C1 (stereo not given)	3	nt	0.03	0	-13	7.2*	0.01	0.021*	0.031	0.011*	0.028*	0.011*
Cc1ccc(SCCC(=O)NC(C)(C)C)cc1	-2	1.3	nt	1	-130	-0.043	nt	nt	nt	nt	nt	nt
CC1Cc2ccccc2N1C(=S)NC(=O)c1ccco1 (stereo not given)	0	0.57	-0.7	10	nt	26*	0.012*	0.056*	0.042*	0.039*	0.049*	0.029*
O=C(O)CSc1nc2c(cnn2-c2ccccc2)c(=O)n1-c1ccc(Br)cc1	-5	1.7	-0.36	11	50	-5.6*	0.0055	0.0045	0.022*	?	0.011*	0.0097
COc1ccc(C(=O)Nc2ccc(S(=O)(=O)N3CCCC3)cc2)c(OC)c1	-1	0.015	-0.02	-9	-64	nt	nt	nt	nt	nt	nt	nt
O=C(CCc1ccccc1)NNC(=S)NC(=O)c1ccccc1	25	0.75	0.07	42	nt	10*	0.025*	0.061*	0.037	0.03*	0.051*	0.015*
Cc1nc(NC(=O)c2ccc(OCC(C)C)cc2)sc1Cc1ccc2c(c1)OCO2	30	0.4	-1.2	3	nt	-0.13	nt	nt	nt	nt	nt	nt
COc1ccc(C(=O)/C=C/Nc2c(C)n(C)n(-c3ccccc3)c2=O)c(OC)c1	-10	0.64	0.37	8	0	0.43	nt	nt	nt	nt	nt	nt
COc1cc(C(=O)OCC(=O)c2cc(C)n(C)c2C)cc(OC)c1OC	19	1.6	-0.02	5	nt	6.7*	0.01	0.0071	0.032	0.0078	0.022	0.01
O=S(=O)(c1ccccc1)N1CCn2c(nc3ccccc32)C1	-3	nt	?	4	nt	nt	0.0088	?	0.034	0.0074	0.018	0.011
O=C(NCc1nc(-c2ccccc2)cs1)c1ccccc1	3	-2	0.28	10	nt	-4.3*	0.0068	?	0.022*	0.0076	?	0.011
CCOC(=O)CNC(=O)C(Cc1ccccc1)NC(=O)OCc1ccccc1 (stereo not given)	-3	-1	-0.21	-28	-7	-5.5*	0.0063	0.0052	0.025*	0.007	?	0.011
SMILES	L major viab	ROMK primary	Ins promoter up	WT yeast gro inh	Insulin prom inh	Cl transport mod	KCC2 sec1	KCC2 bumet counter	KCC2 secondary2	HEK293 Tl flux	KCC2 ouabain	HEK counter2
CC1CN(c2nc3ccccc3nc2C(C#N)C(=O)NC2CCCCC2)CC(C)O1 (stereo not given)	nt	nt	0.47	nt	nt	nt	nt	nt	nt	nt	nt	nt
CCCCc1nc(SCC(=O)Nc2ncccn2)n[nH]1	-3	nt	-0.05	-8	33	1.3	nt	nt	nt	nt	nt	nt
CCOC(=O)c1cc2c(=O)n3cccc(C)c3nc2n(CCOC)c1=NC(C)=O	nt	nt	-0.54	nt	nt	0.68	nt	nt	nt	nt	nt	nt
Nc1c(-c2nn[nH]n2)cnn1-c1cc(Cl)cc(Cl)c1	nt	0.22	0.54	nt	nt	0.2	nt	nt	nt	nt	nt	nt
COc1ccc(S(=O)(=O)NC(CC(=O)NCCc2ccccc2)c2ccco2)cc1 (stereo not given)	-2	0.3	-0.63	-3	-46	nt	0.0071	0.0061	0.034	0.0082	?	0.01
O=c1ccc2ccc(Oc3ccc(Cl)cc3[N+](=O)[O-])cc2o1	-4	0.82	-0.28	-10	nt	-2.2	nt	nt	nt	nt	nt	nt
O=C(NC(=S)N(CC1CCC1)CC1CCCO1)c1cccc([N+](=O)[O-])c1 (stereo not given)	1	nt	nt	53	nt	99*	0.043*	0.089*	0.045*	0.077*	0.075*	0.032*
CC(C)(C)Nc1nc(OCC#N)nc(N2CCCCC2)n1	35	-1.3	-2.1	-10	nt	-0.99	nt	nt	nt	nt	nt	nt
CN1C(C(=O)NCCc2cccs2)CC2Cn3c(nc4cc5ccccc5cc43)C21 (stereo not given)	nt	nt	-1.1	nt	nt	-2.8*	0.0068	0.0067	0.033	0.008	0.024	0.011
CN1CCN(C(=S)NC(=O)c2ccc(Cl)cc2)CC1	-8	nt	-1.1	-7	nt	14*	0.0066	0.02*	0.034	0.018*	0.029*	0.017*
Cc1ccsc1/C=C(\C#N)C(=O)Nc1c(C)n(C)n(-c2ccccc2)c1=O	3	0.39	0.62	-8	-6	-1.2	nt	nt	nt	nt	nt	nt
CCn1c(NN)nc2sc3c(c2c1=O)CCC3	3	0.23	0.31	-4	37	6*	0.014*	0.019*	0.035	0.018*	0.03*	?
COc1ccc(C2NC(=O)NC(O)(C(F)(F)F)C2C(=O)c2ccc(C)cc2)cc1 (stereo not given)	3	nt	0.37	-4	nt	-0.39	nt	nt	nt	nt	nt	nt
